The list is not random: actives were taken first. Their share in the collection is about 3%.
OvCa metastasis – ovarian cancer metastasis inhibition, 3D TME model | 46,000 tested, 0.1% active | AID 1963576 | Potency, µM (series often up to 45.8 µM), actives largely listed as inhibitors | SKOV3ip1-GFP adhesion/invasion on 3D omental model, fluorescence; note: nearly all actives have a fitted effect of over 65% in size
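qHTS, 4-pt dose (0.36-46 umol/L); SKOV3ip1-GFP, 1,200 cells/well, no FBS; primary omental fibroblast/mesothelial co-culture 48 h pre-grown; 2 h RT + 16 h 37 C; PBS wash, 4% PFA; GFP count 488/509 nm.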
PMP22 txn prim – PMP22 gene transcription modulation. Potency, µM (titrated, usually from 57.5 µM), usual class: inhibitors. S16 Pmp22-F2sN Schwann cells, FLuc/NLuc coincidence luminescence, 24 h. AID 1508649. 43,000 tested, 2% active; active = clear falling dose curves in both reporters; inconclusive = both reporters move, but less clearly or upward; inactive = either reporter flat; the % is the NLuc reporter signal
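qHTS, 1536-well. Cells seeded, compounds added by pin tool, 24 h 37C. Nano-Glo reagent 1 (lysis/FLuc), 10 min RT, read; Stop&Glo, 10 min RT, read NLuc.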
mTORC1 inh – mTORC1 pathway inhibition measured by phospho-rpS6; Tsc2-/- p53-/- MEF, phospho-rpS6 immunofluorescence/PI, 24 h; Potency, µM (highest dose often 38.3 µM), usual class: inhibitors; 44,000 tested, 0.78% active; note: nearly all actives have a fitted effect of over 50% in size
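Plate MEFs (Tsc2-/-, p53-/-, empty vector) in DMEM/10% FBS; after 24 h add compound, incubate 24 h at 37 degree Celsius; fix in PFA/TX-100, block, stain phospho-rpS6 and 10 uM PI; scan at 488 nm; report % positive cells.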
S16 F2sN tox – S16 Schwann cell cytotoxicity; S16 Pmp22-F2sN Schwann cells viability, CellTiter-Glo, 24 h; Potency, µM (highest dose often 57.5 µM), hits mostly cytotoxic; 43,000 tested, 0.48% active; AID 1508642; note: nearly all actives have a fitted effect of over 65% in size
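Used to flag compounds lowering reporter output through toxicity, this quantitative HTS measures ATP-based CellTiter-Glo luminescence in S16 Pmp22-F2sN Schwann cells after 24 h compound exposure at 37C.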
p53null 39C kill – p53 null cell cytotoxicity, nonpermissive temperature; Potency, µM (titrated, usually from 46.1 µM), most hits filed as cytotoxic; H1299 p53-null (neo) cells, 39C, ATPlite viability, 24 h; 55,000 tested, 0.97% active; note: nearly all actives have a fitted effect of over 50% in size
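Following overnight plating at 37C (600 cells/well), H1299-neo or H1299-p53A138V cells are dosed up to 46 uM. Incubation lasts 24 hr at 39C before ATP detection.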
p53null 32C kill – selectivity test: cytotoxicity in p53 null cells, permissive temperature | Potency, µM (highest dose often 46.1 µM), hits mostly cytotoxic | 55,000 tested, 0.62% active | H1299-neo p53 null cells, ATP luminescence, 24 h, 32C; note: nearly all actives have a fitted effect of over 55% in size
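H1299-neo (p53 null) cells, 600/well, treated 24 h at 32C with compound up to 46 uM; ATPlite luminescence viability, normalized to DMSO and 100 uM tamoxifen; AC50 by Hill fit.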
Large screens that a line does not name were inactive. Unless noted, calls come from the whole dose curve; as a rule, active = well fitted curve in the direction sought with a large enough effect; inconclusive = small, poorly fitted or top-dose-only effect, or another doubt; inactive = no such curve, though single readings can be large; an effect the other way counts as inactive or inconclusive.

CC(/C=N/Nc1nc2ccccc2[nH]1)=C\c1ccccc1	p53null 39C kill inconclusive, p53null 32C kill 7.9µM (no result: OvCa metastasis, PMP22 txn prim, mTORC1 inh, S16 F2sN tox)
C=C(C)[C@@H]1CC[C@]2(C)CC[C@]3(C)[C@H](CC[C@@H]4[C@@]5(C)CC[C@H](O)C(C)(C)[C@H]5CC[C@]43C)[C@@H]12	none (no result: PMP22 txn prim, mTORC1 inh, S16 F2sN tox, p53null 39C kill, p53null 32C kill)
CCc1ccccc1NS(=O)(=O)c1ccc2oc(=O)c3ncn(C)c3c2c1	none (no result: PMP22 txn prim, S16 F2sN tox)
C[C@@H]1CCN(C(=O)CC#N)C[C@H]1N(C)c1ncnc2[nH]ccc12	none (no result: PMP22 txn prim, mTORC1 inh, S16 F2sN tox, p53null 39C kill, p53null 32C kill)
COc1ccc(C(=O)Nc2nc3c(s2)Cc2c(Br)ccc(OC)c2-3)cc1OC	PMP22 txn prim inconclusive, S16 F2sN tox inconclusive
COc1ccc(F)cc1S(=O)(=O)NCC(c1ccco1)S(=O)(=O)c1ccc(F)cc1 (stereo unspecified)	PMP22 txn prim 19µM, S16 F2sN tox 16µM
O=C(CSc1nc(-c2ccccc2)[nH]c1-c1ccccc1)Nc1ccc2c(c1)OCO2	PMP22 txn prim inconclusive, mTORC1 inh inconclusive, S16 F2sN tox 35µM, p53null 39C kill inconclusive
Cc1ccc(S(=O)(=O)c2nnn3c2nc(NC2CCCCC2)c2sccc23)cc1C	PMP22 txn prim inconclusive, mTORC1 inh 7.36µM, S16 F2sN tox inconclusive
CC1=C(CO)C(=O)O[C@@H]([C@@H](C)[C@H]2CC[C@H]3[C@@H]4C[C@H]5O[C@]56[C@@H](O)C=CC(=O)[C@]6(C)[C@@H]4CC[C@]23C)C1	OvCa metastasis 4.69µM (no result: PMP22 txn prim, mTORC1 inh, S16 F2sN tox, p53null 39C kill, p53null 32C kill)
COc1ccc(C)cc1S(=O)(=O)NCC(c1cccs1)S(=O)(=O)c1ccc(C)cc1 (stereo unspecified)	PMP22 txn prim inconclusive, S16 F2sN tox 25.1µM
Cc1ccc2c(CN3CCN(c4ccc(Cl)cc4)CC3)cc(=O)oc2c1	PMP22 txn prim inconclusive
C1Cc2[nH]nc(-c3nn[nH]n3)c2C1	none (no result: PMP22 txn prim, mTORC1 inh, S16 F2sN tox, p53null 39C kill, p53null 32C kill)
COc1cccc(C(=O)CC2(O)C(=O)N(Cc3ccccc3)c3ccccc32)c1 (stereo unspecified)	PMP22 txn prim inconclusive, mTORC1 inh 14.7µM, S16 F2sN tox inconclusive
COc1cccc(CNc2ncnc3onc(C)c23)c1	PMP22 txn prim inconclusive
Nc1ccc2oc(-c3ccccn3)nc2c1	p53null 32C kill 11µM (no result: OvCa metastasis, PMP22 txn prim, mTORC1 inh, S16 F2sN tox)
CCCN(C(=O)Cn1nc(Cc2cccnc2)c2ccccc2c1=O)c1ccc(C(C)C)cc1	PMP22 txn prim inconclusive, p53null 39C kill inconclusive, p53null 32C kill inconclusive
CC(=O)N(Cc1cccnc1)c1nc2ccc(F)cc2s1	none
O=c1[nH]c(=O)n([C@H]2C[C@@H](O)[C@@H](CO)O2)cc1C=CBr	none (no result: PMP22 txn prim, mTORC1 inh, S16 F2sN tox, p53null 39C kill, p53null 32C kill)
Cc1noc(/C=C/N(C)C)c1S(=O)(=O)N1CCCC(C(=O)Nc2ccc(F)cc2F)C1 (stereo unspecified)	mTORC1 inh 18µM
CCCCCNC(=O)N1CCC(CN(Cc2ccc(Cl)cc2)Cc2ccc([N+](=O)[O-])s2)C1 (stereo unspecified)	none (no result: PMP22 txn prim, mTORC1 inh, S16 F2sN tox, p53null 39C kill, p53null 32C kill)
Oc1ccc2ccccc2c1SSc1c(O)ccc2ccccc12	OvCa metastasis 26µM (no result: PMP22 txn prim, mTORC1 inh, S16 F2sN tox, p53null 39C kill, p53null 32C kill)
CCOc1ccccc1NS(=O)(=O)c1ccc2oc(=O)c3ncn(C)c3c2c1	OvCa metastasis inconclusive, p53null 39C kill 20µM (no result: PMP22 txn prim, S16 F2sN tox)
CCc1ccc(S(=O)(=O)N(C(=O)c2ccncc2)c2ccc3oc(C)c(C(=O)OC)c3c2)cc1	PMP22 txn prim inconclusive, mTORC1 inh inconclusive, S16 F2sN tox inconclusive
